# Measured values: PubChem BioAssay AID602229 (The Scripps Research Institute Molecular Screening Center, 2012)
# Out of some 360,000 compounds screened, about 1,300 (0.36%) were called active.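 Rule for the calls: active = inhibition above the mean of all tested compounds plus 3 SD (cut at about 70% in these data); inactive = the rest.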 Many of the other results were omitted from the sample, so actives are more common in it than they were.
# Target: Photoreceptor-specific nuclear receptor (Homo sapiens) (UniProt Q9Y5X4)
# Assay: NR2E3 agonists in two-hybrid cells, primary screen, cell-based, luminescence, CHO-S, Gal4-NCOR/VP16-NR2E3 (AID 602229);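 note: 0% = DMSO with NR2E3 transfected cells and 100% = cells lacking NR2E3 construct; higher means lower luciferase signal from less NR2E3 corepressor binding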
# Conditions: luciferase, at 3.98 µM, active compounds read high
# Photoreceptor-specific nuclear receptor (Homo sapiens), sequence (Q9Y5X4 whole entry, looked up, the tested form may be a part): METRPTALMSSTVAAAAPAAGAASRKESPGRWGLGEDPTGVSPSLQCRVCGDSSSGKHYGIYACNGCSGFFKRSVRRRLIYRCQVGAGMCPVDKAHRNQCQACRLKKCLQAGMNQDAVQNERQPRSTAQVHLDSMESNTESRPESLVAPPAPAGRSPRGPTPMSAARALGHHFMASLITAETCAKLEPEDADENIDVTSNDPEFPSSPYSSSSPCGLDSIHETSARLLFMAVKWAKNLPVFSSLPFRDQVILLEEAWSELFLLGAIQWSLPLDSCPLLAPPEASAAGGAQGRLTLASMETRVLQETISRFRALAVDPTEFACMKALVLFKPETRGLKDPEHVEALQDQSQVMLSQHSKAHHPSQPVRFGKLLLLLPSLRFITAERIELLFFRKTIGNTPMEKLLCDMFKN
row,Compound,inhibition of corepressor binding
1,Cc1ccc(S(=O)(=O)NC(C)C(=O)NCc2ccc(Cl)cc2)cc1 (centres undefined),-5.53% (inactive)
2,CC(C)OCCCNc1ncnc2c1[nH]c1ccc(F)cc12,75.6% (active)
3,COc1cc(CCC(=O)Nc2ccncc2Cl)cc(OC)c1OC,-4.52% (inactive)
4,CCOc1ccc(-c2noc(CCC(=O)NC3CCCC3)n2)cc1OC,4.53% (inactive)
5,Oc1c(Cl)cc(Cl)c(Cl)c1Cc1c(O)c(Cl)cc(Cl)c1Cl,90.7% (active)
6,O=C(NC(Nc1nc2ccc([N+](=O)[O-])cc2s1)(C(F)(F)F)C(F)(F)F)c1ccccc1,102% (active)
7,CCOC(=O)c1cccc(NS(=O)(=O)c2c(C(=O)N3CCCCCC3)c(C)n(C)c2C)c1,-3.88% (inactive)
8,O=S(=O)(Nc1ccccc1N1CCOCC1)c1ccc(Cl)s1,-7.37% (inactive)
9,COc1cccc(NS(=O)(=O)c2ccc(-c3coc(C)n3)cc2)c1,50.6% (inactive)
10,CS(=O)(=O)c1ccc2nnn(OCC(=O)Nc3cccc(C#N)c3)c2c1,-3.52% (inactive)
11,CCOC(=O)C1CCCN(C(=O)c2cc(-c3cccs3)oc2C)CC1 (centres undefined),-1.14% (inactive)
12,CCN(CC)C(=O)CSc1nnc(CNc2ccc(F)cc2)n1Cc1ccco1,-4.24% (inactive)
13,Nc1nc(-c2sc3nc4c(cc3c2N)CCCC4)nc(N2CCOCC2)n1,-56.6% (inactive)
14,CCC(=O)N1CCN=C1SCc1ccc(F)cc1,3.93% (inactive)
15,CCOC(=O)C1=NNC2(c3ccc(Cl)cc3)C(=O)N(c3cc(C)cc(C)c3)C(=O)C12 (centres undefined),3.14% (inactive)
16,Cc1ccc(NC(=S)N(CCN(C)C)Cc2cccs2)cc1C,-15.7% (inactive)
17,COc1ccc(S(=O)(=O)NCCOc2ccccc2)cc1F,-29.5% (inactive)
18,CC1CN(Cc2ccco2)C(=S)N(c2ccccc2)C1=O (centres undefined),10.4% (inactive)
19,COc1cccc(C(=O)Nc2c3c(nn2-c2cccc(C)c2C)CS(=O)(=O)C3)c1OC,-6.84% (inactive)
20,COc1cccc(CNc2nc(NCc3ccccc3OC)nc3ccsc23)c1,54.7% (inactive)
21,COc1ccc(-n2nc(C(=O)Nc3cc(OC)c(OC)c(OC)c3)c3ccccc3c2=O)c(OC)c1,-8.33% (inactive)
22,COc1ccc(-c2ccc(C(=O)NC(C)C)c3occc23)c(C)c1,15.3% (inactive)
23,O=C(CCC1CCCC1)N=C1SC2CS(=O)(=O)CC2N1Cc1ccccc1 (centres undefined),-16.6% (inactive)
24,Cc1[nH]n(-c2cccc(Cl)c2)c(=O)c1-c1ccc(Cl)cc1,85% (active)
